This is a sample that favours compounds with a hit; in the whole collection about 1.4% have one here.
VLA-4 antagonist – blocks LDV-FITC ligand binding to Mn2+-activated human VLA-4 integrin; AID 529; P13612; 0.2% of 24,000 active; inhibition, % at 10 µM (by protocol); Jurkat cells, LDV-FITC binding with Mn2+, flow cytometry; 100% = Mn2+-driven binding gain fully reversed;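 active = inhibition above 50%; inconclusive = compound itself fluorescent, judged against control cell fluorescence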;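 note: 0% = Mn2+ stimulated cells lacking compound and 100% = ligand binding without Mn2+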
Jurkat autofluor – counter-screen for VLA-4 integrin: compound autofluorescence in Jurkat cells; flow cytometry; hits give high values; 1 = vehicle-only cell background; fluorescence ratio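 (tested at 10 µM compound in the well)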; 0.61% of 24,000 active;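 active = fluorescence ratio above 2.44, which is 1 plus 3 SD of all ratios; inconclusive = signal too bright to measure linearly, ratio around 10 or more; inactive = fluorescence ratio below 2.44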;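 note: green fluorescence of cells measured with 488 nm excitation and 530 nm emission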
FPR binder – ligands of human FPR, also counter-screen for FPRL1 ligands; FPR-expressing cells, fluorescent ligand binding, flow cytometry; inhibition, % (test concentration not listed); P21462; AID 440; 0.74% of 24,000 active;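 note: 0% = buffer wells and 100% = receptor blocker peptide wells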
Target sequence (P21462 whole entry, looked up): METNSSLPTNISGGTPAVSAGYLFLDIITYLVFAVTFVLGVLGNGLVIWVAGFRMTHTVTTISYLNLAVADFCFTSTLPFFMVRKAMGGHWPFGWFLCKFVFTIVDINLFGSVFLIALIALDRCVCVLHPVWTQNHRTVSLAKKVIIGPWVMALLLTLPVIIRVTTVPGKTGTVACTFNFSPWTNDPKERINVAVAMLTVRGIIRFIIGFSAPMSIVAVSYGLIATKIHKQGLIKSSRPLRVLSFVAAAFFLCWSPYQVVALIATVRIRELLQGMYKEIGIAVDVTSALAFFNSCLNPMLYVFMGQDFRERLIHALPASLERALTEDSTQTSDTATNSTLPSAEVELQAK
FPRL1 ligand – human FPRL1 ligand, with FPR counter-screen | P25090 | AID 441 | FPRL1-expressing cells, fluorescent ligand binding inhibition, flow cytometry | 0.3% of 24,000 active | inhibition, % (concentration not given with the values);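 note: 0% = buffer alone and 100% = receptor blocker peptide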
VLA-4 agonist – allosterically activates the human VLA-4 integrin; 24,000 tested, under 10 active; Jurkat cells, LDV-FITC binding, flow cytometry; activation, % at 10 µM (by protocol); P13612;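 active = fluorescent ligand binding to cells raised by more than 40% of the manganese-induced maximum; inconclusive = compound's own fluorescence above 85% of the ligand control signal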;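 note: 0% = ligand binding without compound and 100% = manganese-stimulated maximal binding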
The depositor's hits bear a star. Cut-off read from the data, not from the text of the source, unless noted: active = inhibition above about 30%; inconclusive = no clear call, values can overlap the other calls; inactive = below that.

CC1CCCN(C(=O)c2cc(F)c(F)cc2Cl)C1 (centres undefined) was read as VLA-4 antagonist -26, Jurkat autofluor 1.1, FPR binder -2, FPRL1 ligand -5 and VLA-4 agonist 6.
For CCC1CCCCN1C(=O)CSc1nnc(CNC(=O)COc2ccc(Cl)cc2)o1 (centres undefined) the results were VLA-4 antagonist 3, Jurkat autofluor 1.1, FPR binder 2, FPRL1 ligand -1 and VLA-4 agonist -1.
For COc1ccc(-c2nnc(SCc3nnc(-c4ccc(Cl)cc4)o3)n2-c2ccccc2)cc1 the results were VLA-4 antagonist -6, Jurkat autofluor 1.1, FPR binder -6, FPRL1 ligand 1 and VLA-4 agonist -2.
`CCNC(=O)c1cc2c(=O)n3cccc(C)c3nc2n1C` gave VLA-4 antagonist inconclusive, Jurkat autofluor 1.4, FPR binder -2, FPRL1 ligand -4 and VLA-4 agonist inconclusive.
`CCC(CC)C(=O)Nc1c2cnn(-c3ccccc3)c2nc(=O)n1-c1ccccc1` gave VLA-4 antagonist 53*, Jurkat autofluor 1.1, FPR binder 83*, FPRL1 ligand 4 and VLA-4 agonist -17.
CC(=O)N1CCc2cc(S(=O)(=O)NC(CC(C)C)C(=O)N3CCn4c3nc3ccccc34)ccc21 (centres undefined) was read as VLA-4 antagonist -13, Jurkat autofluor 1, FPR binder 0, FPRL1 ligand 1 and VLA-4 agonist 3.
CCOc1ccc(C2C(C(=O)c3ccco3)=C(O)C(=O)N2CCCn2ccnc2)cc1 (centres undefined) was read as FPR binder 70* and FPRL1 ligand 1.
Screening COC(=O)C1=C(C)NC(=O)C1(NC(=O)CN1CCCC1=O)C(F)(F)F (centres undefined) returned VLA-4 antagonist -6, Jurkat autofluor 1, FPR binder 5, FPRL1 ligand 3 and VLA-4 agonist 2.
For COc1ccc2nc(Nc3nc(C)c(C(C)=O)s3)sc2c1 the results were VLA-4 antagonist 63*, Jurkat autofluor 1.2, FPR binder 6, FPRL1 ligand 59* and VLA-4 agonist -12.
Screening COc1cccc(NC(=O)CCS(=O)(=O)c2cccs2)c1 returned VLA-4 antagonist inconclusive, Jurkat autofluor 1.6, FPR binder -3, FPRL1 ligand -2 and VLA-4 agonist inconclusive.
Screening COc1ccc(NC(=O)C2CCCN(S(=O)(=O)c3cccc4cccnc34)C2)c(OC)c1 (centres undefined) returned VLA-4 antagonist 12, Jurkat autofluor 1.1, FPR binder 2, FPRL1 ligand -3 and VLA-4 agonist -5.
Screening CCOC(=O)CCn1nc(-c2ccc(Cl)cc2)cc1N returned VLA-4 antagonist -10, Jurkat autofluor 1, FPR binder 54*, FPRL1 ligand 51* and VLA-4 agonist 4.
Screening CCn1c(N)c(C(=O)NCc2ccco2)sc1=S returned VLA-4 antagonist 0, Jurkat autofluor 1, FPR binder -3, FPRL1 ligand 6 and VLA-4 agonist 4.
For CN1CCN(CCCNC(=O)Nc2cccc3ccccc23)CC1 the results were VLA-4 antagonist -8, Jurkat autofluor 1.1, FPR binder 5, FPRL1 ligand 32* and VLA-4 agonist -4.
Screening O=S(=O)(c1ccc(Br)s1)n1cccn1 returned VLA-4 antagonist 2, Jurkat autofluor 1, FPR binder 3, FPRL1 ligand 0 and VLA-4 agonist 2.
For COc1ccc2ccccc2c1C1CC(=O)N2CN(C3CCCCC3)CSC2=C1C#N (centres undefined) the results were VLA-4 antagonist inconclusive, Jurkat autofluor 1.2, FPR binder 64*, FPRL1 ligand 2 and VLA-4 agonist inconclusive.
For CCOc1cc(C(=O)NCc2nnc(SCC(=O)OC)n2C)cc(OCC)c1OCC the results were VLA-4 antagonist 0, Jurkat autofluor 1, FPR binder 9, FPRL1 ligand 75* and VLA-4 agonist 0.
Screening COc1ccc(-c2cn3cccnc3n2)cc1NC(=O)C1CCCC1 returned VLA-4 antagonist -4, Jurkat autofluor 1.1, FPR binder 2, FPRL1 ligand 74* and VLA-4 agonist -4.
For COc1cccc2c1C(=O)c1c(O)c3c(c(O)c1C2=O)C[C@@](O)(C(C)=O)C[C@@H]3O[C@H]1C[C@H](N)[C@H](O)[C@H](C)O1 the results were VLA-4 antagonist inconclusive, Jurkat autofluor inconclusive, FPR binder -15, FPRL1 ligand 32* and VLA-4 agonist inconclusive.
Screening O=C(CCn1c(=S)[nH]c2ccccc2c1=O)N1CCN(c2ccccn2)CC1 returned VLA-4 antagonist -26, Jurkat autofluor 1.2, FPR binder 3, FPRL1 ligand -2 and VLA-4 agonist 3.
Screening Cc1cc(S(=O)(=O)NC2CCCCC2)ccc1OCC(=O)NCc1ccccn1 returned VLA-4 antagonist -2, Jurkat autofluor 1, FPR binder 16, FPRL1 ligand 8 and VLA-4 agonist 0.
For COc1ccc(-c2cn3cccnc3n2)cc1NC(=O)C1CC1 the results were VLA-4 antagonist 28, Jurkat autofluor 1.1, FPR binder -4, FPRL1 ligand 76* and VLA-4 agonist -6.
`CN1CCc2c(sc3c2C(=O)NC(c2cccc(OC(=O)c4cccs4)c2)N3)C1` (centres undefined) gave VLA-4 antagonist inconclusive, Jurkat autofluor 3.2*, FPR binder 2, FPRL1 ligand 0 and VLA-4 agonist inconclusive.
For COCCCN1C(=O)C(O)=C(C(=O)c2ccco2)C1c1cccc(Br)c1 (centres undefined) the results were FPR binder 70* and FPRL1 ligand -7.
COc1cccc(-c2nc(CS(=O)(=O)CC(=O)NCCC(C)C)c(C)o2)c1 was read as VLA-4 antagonist 22, Jurkat autofluor 1, FPR binder 34*, FPRL1 ligand 2 and VLA-4 agonist 0.
For O=S(=O)(Nc1nc2ccccc2nc1NCc1ccco1)c1ccc(Cl)cc1 the results were VLA-4 antagonist -28, Jurkat autofluor 0.93, FPR binder 5, FPRL1 ligand -2 and VLA-4 agonist 10.
`CC(C)OC(=O)c1nnn(-c2nonc2N)c1CN1CCc2ccccc2C1` gave VLA-4 antagonist inconclusive, Jurkat autofluor 1.3, FPR binder 43*, FPRL1 ligand -10 and VLA-4 agonist inconclusive.
`N#Cc1c(C(F)(F)F)cc(-c2ccccc2)nc1SCc1nc(N)nc(N2CCOCC2)n1` gave VLA-4 antagonist inconclusive, Jurkat autofluor 8.7*, FPR binder inconclusive, FPRL1 ligand 47* and VLA-4 agonist inconclusive.
`Nc1nc(C(=O)N2CCOCC2)nn1S(=O)(=O)c1ccc(Cl)cc1` gave VLA-4 antagonist -6, Jurkat autofluor 1.1, FPR binder -6, FPRL1 ligand 0 and VLA-4 agonist 3.
Cc1ccc(CCNC(=O)c2coc3nc4ccccc4nc23)cc1 was read as VLA-4 antagonist inconclusive, Jurkat autofluor 4.2*, FPR binder -3, FPRL1 ligand -7 and VLA-4 agonist inconclusive.
